An excerpt weighted towards active compounds, which were near 2.4% of everything screened.
D2 PAM-1 – HTS Assay for Positive Allosteric Modulators of the Human D2 Dopamine Receptor: Primary Screen for Potentiators; D(2) dopamine receptor (Homo sapiens), P14416; 340,000 compounds, 0.34% hits; potentiation, % at 10 µM; HEK293 T-REx D2, calcium flux, EC20 dopamine potentiation;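 active = potentiation over 3 SD above the plate norm, cut at about 30% in these data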
Target sequence (P14416 whole entry, looked up): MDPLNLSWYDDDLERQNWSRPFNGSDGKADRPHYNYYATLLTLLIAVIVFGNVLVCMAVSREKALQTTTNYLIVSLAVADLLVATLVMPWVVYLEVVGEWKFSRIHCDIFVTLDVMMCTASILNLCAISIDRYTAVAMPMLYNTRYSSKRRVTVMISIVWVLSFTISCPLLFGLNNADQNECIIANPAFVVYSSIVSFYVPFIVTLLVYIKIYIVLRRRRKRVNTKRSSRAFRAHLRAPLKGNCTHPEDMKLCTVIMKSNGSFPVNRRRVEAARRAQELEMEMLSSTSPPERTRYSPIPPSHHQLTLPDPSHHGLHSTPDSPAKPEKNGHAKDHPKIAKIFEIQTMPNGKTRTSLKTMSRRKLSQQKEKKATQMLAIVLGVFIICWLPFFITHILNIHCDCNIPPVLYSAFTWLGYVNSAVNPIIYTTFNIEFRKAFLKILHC
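Cells plated with tetracycline inducer and held overnight at 30 C; calcium dye loaded 30–90 min at room temperature; baseline taken, compound added and read 180 s; EC20 dopamine then added and read 180 s.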
D2 PAM-2 – Beta-Arrestin HTS for Positive Allosteric Modulators of the Human D2 Dopamine Receptor: Potentiators; potentiation, % (test concentration not listed); 360,000 compounds, 0.23% hits; DiscoveRx D2 beta-arrestin cells, luminescence, 90 min; 100% = 57 uM dopamine signal; AID 624464, 2012; D(2) dopamine receptor (Homo sapiens), P14416; in the data active = potentiation above about 50%; inconclusive = mostly about 30% to 49%
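PathHunter D2 cells, attached overnight at 37 deg C, received compound in DMSO plus dopamine at EC20 (50 nM final) for 90 min at 37 deg C. Beta-arrestin recruitment was read as luminescence after 1 h with detection reagent at ambient temperature.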
D2 antagonist – HTS Assay for Allosteric Antagonists of the Human D2 Dopamine Receptor: Primary Screen for Antagonists. HEK293 TREx D2 cells, calcium flux, dopamine EC80. D(2) dopamine receptor (Homo sapiens), P14416. inhibition, % at 10 µM. 340,000 compounds, 2% hits; in the data active = inhibition above about 30%; inactive = below that, where a call was filed
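HEK293 T-REx D2 cells, tet-induced, calcium dye no-wash. Cpd pintool add, 180 s kinetic, then EC80 DA, 180 s kinetic. Ca flux read.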
D2 ag-1 – HTS Assay for Allosteric Agonists of the Human D2 Dopamine Receptor: Primary Screen for Agonists. D(2) dopamine receptor (Homo sapiens), P14416. HEK293 T-REx D2 cells, calcium flux agonist mode. activation, % at 2 µM. 340,000 compounds, 0.53% hits;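 active = activation over 3 SD above normal in the single-dose calcium agonist read, cut at about 30% in these data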
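Tetracycline-induced HEK293 Trex cells with D2 receptor force-coupled to calcium signaling, plated overnight at 30 C and loaded with no-wash calcium dye. Calcium flux read kinetically for 180 s after compound addition; responses flag agonists.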
D2 ag-2 – Beta-Arrestin HTS for Positive Allosteric Modulators of the Human D2 Dopamine Receptor: Agonists. activation, % (no concentration beside the values). DiscoveRx PathHunter D2 beta-arrestin, luminescence, 90 min; 100% = 57 uM dopamine signal. 360,000 compounds, 0.084% hits. D(2) dopamine receptor (Homo sapiens), P14416; in the data active = activation above about 40%; inconclusive = between about 15% and that limit
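Agonist mode: compounds alone added to overnight-plated D2 PathHunter cells for 90 min at 37 C, with 57 uM final dopamine (EC100) defining full response. Beta-arrestin recruitment detected by chemiluminescent reagent, read after 1 h at ambient temperature.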
A number is an active result; n = inactive; u = inconclusive; x = not tested or not shown.

SMILES	D2 PAM-1	D2 PAM-2	D2 antagonist	D2 ag-1	D2 ag-2
CN(CCOc1ccccc1)CCOc1ccccc1	n	n	37	n	n
CSc1ccc(CN2CCCC(CNC(=O)c3ccc(F)cc3)C2)cc1 (stereo not drawn)	n	n	40.7	n	n
COc1ccc(-c2nc3c(C#N)c[nH]n3c2NC2CCCC2)c(OC)c1	n	x	x	n	x
CCOc1ccc(CNC(=O)c2ccc3nc(CC)c(CC)nc3c2)cc1	n	x	x	n	x
CC1CN(C(=O)/C(C#N)=C2\N=C(NC(=O)c3ccccc3Cl)c3ccccc32)CC(C)O1 (stereo not drawn)	n	x	59	n	x
COc1ccc(CNC(=O)C2CCCN(C(=O)c3cnn(-c4ccc(F)cc4)c3-n3cccc3)C2)cc1 (stereo not drawn)	n	x	x	n	x
COCCCNC(=O)c1cn(Cc2c(F)cccc2Cl)nn1	n	n	32	n	n
OC(COc1cccc2ccccc12)CN1CCN(c2ccc(Cl)cc2)CC1 (stereo not drawn)	n	n	n	n	n
CCOC(=O)C1CCCN(CC(O)COc2ccccc2C(C)=O)C1 (stereo not drawn)	n	n	n	n	n
CC1=Nc2ccccc2/C1=C\c1sc(Nc2ccc(C)cc2)nc1O	n	n	61.0	n	n
COC(=O)CN1C(=O)CSc2ccc(S(=O)(=O)Nc3cccc(C)c3C)cc21	n	x	x	n	x
COc1ccccc1NC(=O)C(C)OC(=O)C1CC(=O)N(c2ccc3c(c2)OCCO3)C1 (stereo not drawn)	n	63	n	n	n
Cc1oc2ccc(OS(C)(=O)=O)cc2c1C(=O)OC(C)C	x	n	n	n	n
O=C(Cc1cccs1)Nc1ccc(NC(=O)c2ccco2)cc1	n	n	31	n	n
Cc1c(C)c2ccc(OCC(=O)Nc3ccccn3)cc2oc1=O	n	n	36	n	n
CCCCNC(=O)Cc1coc2ccc3ccccc3c12	33	n	n	n	n
CSc1ccc(CCNC(=O)c2cc3cc(S(=O)(=O)N4CCCCC4)ccc3n2C)cc1	n	x	x	x	x
CCOc1ccc(Br)cc1S(=O)(=O)N1CCCC1	n	n	53.6	n	n
COc1cccc(C(c2sc3nc(-c4ccco4)nn3c2O)N2CCC3(CC2)OCCO3)c1 (stereo not drawn)	n	x	x	n	x
O=c1c2cc(N3CCOCC3)ccc2[nH]c(=S)n1CCCN1CCCCCC1	n	n	39	n	n
Cc1ccnc2c1ccc1cccnc12	n	n	n	n	n
COc1ccccc1C=Cc1ccnc2ccccc12	x	n	x	x	n
O=C(COC(=O)C1CCN(c2ccc(C(F)(F)F)cn2)CC1)Nc1ncc(Cl)cc1Cl	n	n	34.7	n	n
Cc1cc(N2CCCC2)nc(-c2ccccc2O)n1	n	n	n	n	n
COc1cccc(C2CC(c3ccc(Cl)cc3)n3nc(N)nc3N2)c1 (stereo not drawn)	n	n	56.6	n	n
SMILES	D2 PAM-1	D2 PAM-2	D2 antagonist	D2 ag-1	D2 ag-2
CS(=O)(=O)Oc1ccc2c(c1)O/C(=C\C=C\c1ccccc1)C2=O	n	n	37.5	n	n
CC(C)N(Cc1nc(-c2ccccc2)no1)C(=O)c1ccc([N+](=O)[O-])cc1	n	n	n	n	n
CCOC(=O)c1c(C)oc2c1cc(O)c1ccccc12	n	58	n	n	n
O=C(CCN1CCC(c2ccccc2)C1)c1ccccc1 (stereo not drawn)	x	n	x	x	n
COc1cccc(NC(=O)Cn2c(=O)n(C)c(=O)c3sc4c(c32)COC(C)(C)C4)c1	n	n	42.9	n	n
CNC(=O)C1CCC(Cn2c(=O)c3sccc3n(Cc3ccc(F)cc3)c2=O)CC1 (stereo not drawn)	n	x	x	n	x
O=C(N/N=C/C(Br)=C/c1ccccc1)c1ccncc1	n	n	n	n	n
CN(C)c1ccnc(Oc2ccc(Cl)cc2)c1C#N	42	n	n	n	n
Cc1ccccc1C(=O)O/N=C(\N)c1ccccc1	n	n	n	n	u
Cc1ccccc1C(=O)NNc1ncnc2c1cnn2-c1cccc(Cl)c1	n	x	x	n	x
CC(CN1c2ccccc2Sc2ccccc21)N(C)C (stereo not drawn)	n	n	54	n	n
COC(=O)c1cc(CN2CCN(c3ccccc3C)CC2)ccc1O	n	n	58	n	n
O=[N+]([O-])c1nn(-c2ccc3c(c2)OCCO3)n(O)c1=Nc1ccccc1	n	u	n	n	u
CC1CCCCC1NC(=O)CCNS(=O)(=O)c1cc(Br)cnc1N (stereo not drawn)	n	n	32.9	n	n
COc1cccc(/C=N/NC(=O)CCc2c(C)n[nH]c2C)c1	n	n	n	n	n
Cc1ccc(Cl)cc1NC(=O)N1CCc2cc(S(=O)(=O)N3CCC(C)CC3)ccc21	n	x	x	n	x
CN(CCCCOc1ccc(F)cc1)Cc1ccccc1	n	n	33	n	n
COc1ccc(-c2cc(=O)c3cc(C)ccc3[nH]2)cc1	n	n	n	n	n
COc1cc(C(=O)O/N=C2/C=C(C)C(=O)C=C2C)cc(OC)c1OC	n	n	n	n	u
CCC(c1ccc(O)c(O)c1)C(CC)c1ccc(O)c(O)c1 (stereo not drawn)	x	n	x	x	59.1
O=C(NCc1ccccc1)C(c1cccnc1)N(C(=O)c1ccccn1)c1ccccc1F (stereo not drawn)	n	n	n	n	n
COc1cc2[nH]c(=O)n(Cc3ccc(C(=O)NCc4ccccc4)cc3)c(=O)c2cc1OC	n	x	x	n	x
CCN1CCCC1CNC(=O)c1ccc(Sc2ccc(F)cc2)c([N+](=O)[O-])c1 (stereo not drawn)	n	n	35	n	n
COc1ccc(C2=C(C)C(N3CCC(C(=O)Nc4ccccc4F)CC3)=NS2(=O)=O)cc1	n	x	x	n	x
O=C(Cn1c(NCCO)nc2ccccc21)c1ccc([N+](=O)[O-])cc1	n	n	30	n	n
COc1ccc(-n2cc(-c3ccccc3)c3c(N4CCOCC4)ncnc32)cc1	n	62	n	n	u
Clc1ccc(-c2ccc(CN3CCCCC3)o2)cc1	n	n	78.2	n	n
CCCSC1=C(C#N)C(c2ccc(OC)cc2)C2=C(CC(C)(C)CC2=O)N1 (stereo not drawn)	n	n	41.7	n	n
COc1ccc(/C(N)=N/OC(=O)c2cccc([N+](=O)[O-])c2C)cc1OC	n	93	n	n	u

Screening results from PubChem.
